Reference: PubChem BioAssay AID602340 (Broad Institute, 2012)
The campaign covered roughly 330,000 compounds. About 2,600 (0.79%) were called active. The sample holds actives, similar compounds and a random draw of the others, so the mix is not that of the screen. Values without a mark were called inactive.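 How the source made its calls: active means mean ATP rescue above about 67%, or every replicate alone reaching that limit (limit read from the data, passing the limit was not always enough); inconclusive means no clear call, values can overlap the other calls; inactive means mean under the limit and some replicate under it.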

Experiment: protection of differentiated C2C12 cells from simvastatin – single point, plate reader, primary screen (AID 602340);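 further: myotubes were challenged with 10 µM simvastatin during compound exposure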
Conditions: C2C12 myotubes + simvastatin, ATP luminescence, 48 h; at 7.49 µM; hits give high values; scaled: DMSO 0, geranylgeraniol control 100

SMILES	rescue of ATP level
CCCS(=O)(=O)N1CCCC(C(=O)NCc2ccco2)C1 (centres undefined)	-3.35%
CO[C@@H]1CN(C)C(=O)c2ccc(NS(=O)(=O)c3cccc(F)c3)cc2OC[C@H](C)N(C(=O)Cc2cccnc2)C[C@@H]1C	19.8%
COc1ccc(C(O)c2nc(-c3ccc(OC)nc3)cs2)cc1 (centres undefined)	4.92%
CO[C@H]1CN(C)C(=O)c2ccc(NC(=O)C3CC3)cc2OC[C@H](C)N(CCc2ccccc2)C[C@H]1C	15.6%
CO[C@@H]1CC[C@@H]2CCOc3ccc(C#N)cc3C(=O)N(C)[C@H](C)C(=O)N(C)C[C@@H]1O2	4.94%
Cc1cccc2c(=O)n3c(nc12)CCCCC3	66.7% (active)
O=C(Nc1ccccc1)N1C[C@@H]2[C@H](c3ccccc31)[C@H](CO)N2C(=O)c1ccccn1	-4.63%
O=C(Nc1cc(C(F)(F)F)ccc1Cl)c1cc2nc3c(c(C(F)(F)F)n2n1)CCCC3	-15%
Cc1nn(C)c(Oc2ccccc2)c1[N+](=O)[O-]	72.4% (active)
COc1cccc(NC(=O)CN(C)C(=O)/C=C/c2cn(-c3ccccc3)nc2-c2cccs2)c1	-0.997%
O=C(c1cc(-c2ccc(F)cc2)on1)N1CCN(c2ccc(F)cc2)CC1	-7.85%
C/C(=C\c1ccccc1)C1NC(=O)c2c(sc3c2CCCC3)N1 (centres undefined)	-22.3%
Cc1nc(-c2ccc(F)cc2)c(CC(=O)N2CCN(S(=O)(=O)c3ccc(F)cc3)CC2)s1	-5.66%
CS(=O)(=O)c1ccc(C(=O)NNC(=O)c2cccs2)cc1	19.1%
COc1cc(C2C(C(=O)c3sc(C)nc3C)=C(O)C(=O)N2CCN(C)C)cc(OC)c1OC (centres undefined)	116% (active)
CN1c2ccc(-c3ccccc3)cc2[C@@H]2[C@@H](CCN2C(=O)NC2CCCC2)[C@H]1CO	-5.4%
Cc1ccc(S(=O)(=O)N/N=C\c2cc3c(cc2[N+](=O)[O-])OCO3)cc1	2.88%
Cc1cccc(N(CC(O)CN(C)C)S(=O)(=O)c2ccccc2)c1 (centres undefined)	-10.1%
O=C(COC(=O)c1cc(S(=O)(=O)N2CCOCC2)ccc1F)NC1CC1	-0.144%
CCCC#Cc1ccc2c(c1)O[C@@H](CN(C)CC1CC1)[C@@H](C)CN([C@H](C)CO)S2(=O)=O	33.5%
COC(=O)Nc1ccc(S(=O)(=O)Nc2cc(OC)nc(OC)n2)cc1	-0.957%
O=C(/C=C/Sc1ncn[nH]1)c1ccc(Cl)cc1	122% (active)
O=C(Nc1ccccc1F)N[C@@H]1CC[C@H](CC(=O)N2CCCCC2)O[C@H]1CO	4.38%
O=C(CCC1CCCN(C(=O)c2ccc(F)c(F)c2)C1)N1CCN(c2ccccn2)CC1 (centres undefined)	-0.349%
O=C(NCC[C@H]1CC[C@H](NS(=O)(=O)c2cccc(F)c2)[C@H](CO)O1)C1CCCCC1	0.841%

SMILES	rescue of ATP level
Cc1ccc(-c2csc(-c3c[nH]c4ccccc34)n2)cc1	102% (active)
O=C(OCCOc1ccccc1F)c1cc(S(=O)(=O)N2CCOCC2)ccc1F	12.7%
C[C@@H]1CCCCO[C@@H](CN(C)Cc2ccc(Cl)c(Cl)c2)[C@@H](C)CN([C@@H](C)CO)C(=O)c2cc(NS(C)(=O)=O)ccc2O1	-1.95%
CC(C)NC(=O)N1[C@H](CO)[C@@H]2c3ccccc3N(C(=O)c3ccccc3F)C[C@@H]21	6.22%
C[C@@H]1CN([C@H](C)CO)C(=O)c2cc(C#CC3CC3)cnc2O[C@@H]1CN(C)Cc1cccc(C(=O)O)c1	-0.6%
CC(=O)C1=C(O)C(=O)N(c2ccc(Br)cc2)C1c1ccc([N+](=O)[O-])cc1 (centres undefined)	4.28%
O=C(C[C@@H]1C[C@@H]2c3cc(NC(=O)Nc4ccccc4F)ccc3O[C@@H]2[C@@H](CO)O1)NCCc1ccccc1	-4.6%
CN(C)C(=O)c1cccc(-c2ccc3c(c2)[C@H]2[C@H](CCN2S(=O)(=O)c2cn(C)cn2)[C@@H](CO)N3)c1	13.8%
CCCc1ccc(-c2csc(NC(=O)Cc3cccs3)n2)cc1	20.4%
COc1ccc(CN2C3CCCC2CC(NC(=O)c2cccc(F)c2)C3)cc1 (centres undefined)	9.21%
CC(=O)N1[C@@H](CO)[C@H](c2ccccc2)[C@@H]1CN(C(=O)c1ccccc1)C(C)C	3.57%
CCS(=O)(=O)Nc1ccc2c(c1)C(=O)N(C)[C@H]1CC[C@H](CC(=O)NCc3ccccc3F)O[C@H]1CO2	-3.79%
COc1cc(=O)[nH]c(=O)n1C(=O)Cc1ccccc1	89.8% (active)
CNC(=O)C[C@H]1CC[C@H]2[C@H](COc3ccc(NC(=O)Nc4ccc(F)cc4)cc3C(=O)N2C)O1	17.2%
C[C@H]1CN([C@@H](C)CO)C(=O)c2cc(C#CC3CCCCC3)cnc2O[C@@H]1CN(C)C(=O)Cc1ccccn1	16.9%
C[C@H]1CCCCO[C@H](CN(C)C(=O)Nc2ccccc2)[C@@H](C)CN([C@@H](C)CO)C(=O)c2cc(NC(=O)Nc3ccc4c(c3)OCO4)ccc2O1	-0.0505%
Cc1ccccc1S(=O)(=O)Nc1ccc2c(c1)C(=O)N(C)[C@H]1CC[C@@H](CC(=O)O)O[C@H]1CO2	10.2%
CC1(C(=O)NCc2ccc3c(c2)OCO3)CCN1CCc1ccccc1 (centres undefined)	34.5%
C[C@@H]1CN([C@@H](C)CO)C(=O)c2cc(C#CC(C)(C)O)cnc2O[C@@H]1CN(C)C(=O)C1CCOCC1	16.9%
O=C(NCc1ccc(Cl)c(Cl)c1)c1cccnc1	106% (active)
Cc1cc(C)cc(NS(=O)(=O)Cc2ccccc2)c1	1.96%
O=C(/C=C/c1ccco1)Nc1ccc(Oc2ccccc2)cc1	-25.3%
COc1ccc(C)cc1NC(=O)NCc1ccccn1	-3.96%
CCC(=O)Nc1ccc(C(=O)NNC(=O)c2ccc(Cl)cc2)cc1	-2.53%
C[C@@H]1CN([C@@H](C)CO)C(=O)c2cccc(NC(=O)Nc3ccc(F)cc3)c2O[C@H]1CN(C)C(=O)Nc1ccc(F)cc1	18.2%

SMILES	rescue of ATP level
Cc1ccc(-n2nc3ccc(NC(=O)/C=C/c4ccco4)cc3n2)cc1C	97.3% (active)
CN(C)c1ccc(/C=N/NC(=O)c2ccc(Cn3cc(Br)cn3)o2)cc1	-6.78%
CCOC(=O)C1CCN(C(=O)Cn2cc(C#N)c3ccccc32)CC1	99.6% (active)
C[C@@H]1CN([C@H](C)CO)C(=O)Cc2cc(NC(=O)CCC(F)(F)F)ccc2O[C@@H]1CN(C)Cc1ccncc1	-15.3%
O=C(NCC[C@@H]1CC[C@H](NC(=O)Nc2cc(F)ccc2F)[C@@H](CO)O1)Nc1ccc(Cl)cc1	2.28%
CCCOc1ccc(Cn2c(O)cc(=O)[nH]c2=O)cc1	2.27%
CCN1C(=O)N[C@@H](c2ccccc2)C(C(=O)OC)=C1C	-1.21%
CCCC(O)C#Cc1cnc2c(c1)C(=O)N([C@H](C)CO)C[C@H](C)[C@H](CN(C)Cc1ccc(F)cc1)O2 (some centres undefined)	-2.92%
Cn1c(=O)n(C)c2cc(C(=O)Nc3ccc(Br)cc3)ccc21	-4.21%
C[C@H]1CCCCO[C@@H](CN(C)C(=O)Nc2cccc3ccccc23)[C@@H](C)CN([C@@H](C)CO)C(=O)c2cc(NS(=O)(=O)c3ccc(Cl)cc3)ccc2O1	125% (active)
CC(=O)c1c(C)n(-c2ccc(N(C)C)cc2)c2ccc(OCC(N)=O)cc12	83.1% (active)
CCCN1[C@@H]2c3ccc(-c4ccccc4OC)c(=O)n3C[C@H]1[C@H](CO)[C@H]2C(=O)NCc1ccccn1	-9.62%
COc1ccccc1C(=O)NC(=S)Nc1ccccc1N1CCCCC1	0.351%
CCCNC(=O)N[C@@H]1C=C[C@H](CC(=O)NC2CCC2)O[C@H]1CO	1.32%
COc1ccc(NC(=O)N(C)C[C@H]2Oc3c(NC(=O)Nc4cccc5ccccc45)cccc3C(=O)N([C@H](C)CO)C[C@@H]2C)cc1	75.6% (active)
Cn1c(=O)n(C)c2cc(/C=N/NC(=O)c3cccc(Br)c3)ccc21	70.7% (active)
C[C@@H]1CN([C@H](C)CO)C(=O)c2cccc(NS(=O)(=O)c3ccc(Cl)cc3)c2O[C@H]1CN(C)C(=O)NC1CCCCC1	36.6%
COc1cccc(C(=O)Nc2ccc3c(c2)C(=O)N(C)[C@@H]2CC[C@H](CC(=O)NCC4CC4)O[C@@H]2CO3)c1	4.48%
C[C@@H]1CN([C@@H](C)CO)C(=O)c2cc(C3=CCCCC3)cnc2O[C@H]1CN(C)CC1CCOCC1	-11.9%
COc1ccc(/C(C)=N/NC(=O)c2ccc3nc[nH]c3c2)cc1	-52.1%
CCCN1C2CCCC1CC(NC(=O)c1cccc(OC)c1)C2 (centres undefined)	-3.95%
O=C(C[C@@H]1CC[C@@H]2[C@H](COC[C@H](O)CN2CC2CCOCC2)O1)NCC1CCCCC1	1.6%
O=C(C[C@@H]1C=C[C@H](NC(=O)Nc2ccc3c(c2)OCO3)[C@H](CO)O1)NCc1ccccc1	2.11%
CCN(CC(=O)NC(=O)NCc1ccccc1)Cc1nc2ccccc2c(=O)[nH]1	-7.59%
